Source: the supplement of paper PMC7830784

test system: Brugia pahangi adult female; experiment: IC50 motility inhibition on day 3; conditions: 3 days
Method: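 Single adult female Brugia pahangi worms in 24-well plates (RPMI-1640, 5% FBS, 37 °C) were treated with 10 µM of each compound from a 2121-drug library (4 replicates; 1% DMSO vehicle and 10 µM auranofin controls). Motility was recorded with WormAssay dark-field imaging, and % inhibition of motility on day 3 is relative to vehicle. IC50 values for selected hits come from a 6-point dilution series (30 to 0.1 µM) fitted in GraphPad Prism.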

Row | SMILES | IC50 motility inhibition on day 3
1 | C[CH2][Hg][S]c1ccccc1C(=O)[O-].[Na+] [thimerosal] | 406 nM
2 | O=c1[nH]c2ccccc2n1C1CCN(CCCC(c2ccc(F)cc2)c2ccc(F)cc2)CC1 [Pimozide] | 2520 nM
3 | N[C@@H]1C[C@H]1c1ccccc1.N[C@H]1C[C@@H]1c1ccccc1 [tranylcypromine] | 6150 nM
4 | [O-][n+]1ccccc1[S-].[O-][n+]1ccccc1[S-].[Zn+2] [pyrithione zinc] | 96.3 nM
5 | CC(=O)[O][Hg][c]1ccccc1 [phenylmercuric acetate] | 179 nM
6 | CC[C@@H](C(=O)[C@@H](C)[C@@H](O)[C@H](C)[C@@H]1O[C@@H]([C@@H](CC)C(=O)O)CC[C@@H]1C)[C@H]1O[C@]2(C=C[C@@H](O)[C@]3(CC[C@@](C)([C@H]4CC[C@](O)(CC)[C@H](C)O4)O3)O2)[C@H](C)C[C@@H]1C [salinomycin] | 635 nM
7 | CNC(=O)Oc1ccc2c(c1)[C@]1(C)CCN(C)[C@@H]1N2C [(-)-Physostigmine] | 13600 nM
8 | Oc1cccc2cccnc12 [oxyquinoline] | 1500 nM
9 | C[C@@H]1O[C@@H](O[C@@H]2C=C3CC[C@@H]4[C@H](CC[C@]5(C)[C@@H](c6ccc(=O)oc6)CC[C@]45O)[C@@]3(C)CC2)[C@H](O)[C@H](O)[C@H]1O [proscillaridin] | 731 nM
10 | CCCCCCCCCCCCCCCC[n+]1ccccc1 [cetylpyridinium chloride] | 3400 nM
